High-throughput results from PubChem BioAssay.
HT1080 IDH1KD tx – HT-1080 IDH1 knockdown cell toxicity (counter line); HT-1080 IDH1 knockdown viability, ATP luminescence, 48 h; Potency, µM (top dose mostly 46.1 µM), for inactives: at the top dose activity, negative = toxicity, actives largely listed as cytotoxic; actives 2% (n = 360,000);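 note: potency is the fitted concentration of half-maximal effect; 0% = DMSO wells and -100% = cell-free medium wells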
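CellTiter-Glo luminescence after 48 h compound exposure at 37 degrees C of IDH1-knockdown HT-1080 cells in 5% FBS RPMI. %Activity scaled between DMSO wells and cell-free media wells, with curves fitted and assigned curve classes.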
HT1080-NT tox – kills 2HG-producing HT-1080-NT fibrosarcoma cells; actives 1.6% (n = 360,000); AID 686970; Potency, µM (top dose mostly 46.1 µM), for inactives: at the top dose activity, negative = less viability, usual class: cytotoxic; HT-1080-NT fibrosarcoma viability, CellTiter-Glo ATP luminescence, 48 h;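 note: NT is the 2HG producing partner of a matched IDH1 knockdown line; potency is the fitted concentration of half-maximal effect; 0% = DMSO-treated cells and -100% = media-only wells without cells; nearly all actives have a fitted effect of over 55% in size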
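Luminescent CellTiter-Glo readout after 48 hours of compound exposure at 37 degrees C defined viability of HT-1080-NT cells. Activity was normalized to DMSO wells and cell-free media wells; concentration-response curves were fitted and assigned curve classes.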
IL1B secr inh – inhibitors of inflammasome signaling (IL-1 beta secretion). THP-1 LPS/ATP IL-1B secretion, AlphaLISA, 16 h; active compounds read low. activity change, % at 57.5 µM. actives 4.7% (n = 360,000). AID 743279; in the data active = activity change below about -50%; inconclusive = mostly about -30% to -49%
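THP-1 cells pretreated 1 hr with compounds (up to 57.5 uM final), then stimulated with LPS (250 ng/mL final) plus ATP (1.25 mM final); secreted IL-1B measured by AlphaLISA after 16 hr, decreased signal indicating inhibition.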
DT40 TDP1 CPT – growth inhibition of DT40 Tdp1-/-;hTDP1 cells with camptothecin (screen for TDP1 inhibitors); AID 686979; actives 12% (n = 420,000); chicken DT40 Tdp1-/-;hTDP1 cells + 20 nM CPT, ATP luminescence, 48 h; Potency, µM (series often up to 46.2 µM), without a hit: at the highest dose activity change, negative = growth inhibition, most hits filed as inhibitors; note: potency is the fitted concentration of half-maximal effect; nearly all actives have a fitted effect of over 55% in size
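Chicken DT40 Tdp1-/- cells complemented with human TDP1, 400 cells/well, exposed to compounds plus 20 nM camptothecin for at least 48 h at 37 C; viability read as ATP content by CellTiter-Glo luminescence.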
TDP1 cell noCPT – qHTS for Inhibitors of human tyrosyl-DNA phosphodiesterase 1 (TDP1): qHTS in cells in absence of CPT. DT40 Tdp1-/- hTDP1 cells, no CPT, ATP luminescence, 48 h. Potency, µM (doses to about 46.2 µM), inactives show at the highest dose activity change, negative = growth inhibition, most hits filed as inhibitors. actives 15% (n = 420,000). AID 686978, 2013; note: potency is the fitted concentration of half-maximal effect; nearly all actives have a fitted effect of over 55% in size
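Growth kinetics read by CellTiter-Glo luminescence after ≥48 hr at 37 °C. Cells: DT40 Tdp1-/- stably carrying human TDP1, 400 per well, compound exposure in the absence of CPT (DMSO vehicle).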
* = called active by the depositor; i = inactive; ? = inconclusive; / = no result shown. Most compounds without a hit are left out; they make up all but 19% or so of the library. Unless noted, calls come from the whole dose curve; as a rule, active = well fitted curve in the direction sought with a large enough effect; inconclusive = small, poorly fitted or top-dose-only effect, or another doubt; inactive = no such curve, though single readings can be large; an effect the other way counts as inactive or inconclusive. Unless noted, % is set by controls: 0 for no effect and ±100 for the full control effect.

SMILES	HT1080 IDH1KD tx	HT1080-NT tox	IL1B secr inh	DT40 TDP1 CPT	TDP1 cell noCPT
COc1ccccc1NC(=O)CSc1nc(-c2ccc(C(C)(C)C)cc2)c(C#N)c(=O)[nH]1	/	/	/	-15%	-8%
CC(C)Cn1cc(Cl)c(=O)n(CC(C)C)c1=O	8%	2%	-6	10%	15%
CCN(CC)C(=O)CSc1nnc(-c2c[nH]c3ccccc23)o1	1%	8%	4	-6%	?
CC1(C(=O)NCc2ccc(C(F)(F)F)cc2)CCN1Cc1ccc(-c2ccccc2)o1 (configuration not stated)	?	?	-54*	?	?
CCOc1ccc(NC(=O)c2nc(S(=O)(=O)Cc3ccccc3)ncc2Cl)cc1	/	/	/	0.32µM*	0.4µM*
CCN(CC)CCCN(C(=O)c1ccc(OC)cc1)c1nc(-c2ccc(OC)cc2)cs1	15µM*	23µM*	/	?	?
c1cncc(CNc2ncnc3ccc(-c4ccoc4)cc23)c1	/	/	/	10µM*	?
NC(=O)c1ccc(NC(=O)C2CCCC2)cc1	15%	5%	4	20%	9%
O=C(Cn1ncc2c3ccccc3n(Cc3ccc(F)cc3)c2c1=O)NCCCN1CCCCC1	/	/	/	-13%	-15%
COc1cc2c(cc1OC)C(c1cccc([N+](=O)[O-])c1)N(C(=O)c1ccccc1C(=O)O)CC2 (configuration not stated)	19%	15%	-58*	1%	-4%
CCC(C)NS(=O)(=O)c1ccc(S(=O)(=O)N(CC(=O)Nc2ccccc2)CC2CCCO2)cc1 (configuration not stated)	-18%	-6%	-15	?	-28%
CC(=O)Nc1ccc(NC(=O)c2ccc(CSc3ccccc3)o2)cc1	7%	10%	?	1%	-27%
COC(=O)c1cc(Nc2cc(C)nc3ncnn23)cc(C(=O)OC)c1	3%	4%	14	-8%	-5%
CC1Cc2ccccc2N1C(=O)CCS(=O)(=O)c1cccs1 (configuration not stated)	-1%	-10%	-4	-2%	-7%
CCn1cc(CN2CCCC(CNC(=O)COc3ccccc3OC)C2)c(C)n1 (configuration not stated)	9%	-2%	13	2%	22%
CC(C)(CC(=O)O)CC(=O)N1CCN(c2cc(C(F)(F)F)nc3ccccc23)CC1	0%	3%	9	-5%	2%
CCCNC(=O)NC1CCCc2ccccc21 (configuration not stated)	1%	5%	5	-14%	-23%
O=C(CSc1nc2ccccc2s1)Nc1ccc(Cl)c(S(=O)(=O)N2CCOCC2)c1	-2%	-16%	29	23µM*	?
CCCCCCCCN1C(=O)[C@H](CC(=O)NCc2cccs2)C[C@@]2(C(=O)OC)CCCCC=C12	?	?	-22	16µM*	15µM*
O=C(O)c1ccc(Nc2nc3c(s2)CCCC3)cc1	-3%	-11%	15	14%	-9%
Cc1sc2ncnc(N3CCC(C(=O)Nc4cc(C(F)(F)F)ccc4OCC(F)(F)F)CC3)c2c1C	-10%	-9%	-56*	?	18µM*
COc1ccc(-c2cccc(C3CC=CC4C3C(=O)N(Cc3ccccc3)C4c3ccc(C(F)(F)F)cc3)c2)cc1 (configuration not stated)	-15%	-3%	48	?	15µM*
COc1cccc(NC(=O)c2ccc3nc(Cc4ccccc4)oc3c2)c1	/	/	/	16µM*	16µM*
O=C1C(Cl)=C(NC(=O)c2ccccc2)C(=O)C(Cl)=C1NC(=O)c1ccccc1	8.2µM*	10µM*	-99*	1.3µM*	2.6µM*
CC(=O)OC1CC2C(C)(C)C(O)CC[C@@]2(C)C2CC[C@@]3(C)C(c4ccoc4)OC(=O)C4OC43[C@]12C (some centres not stated)	/	/	/	?	21µM*
SMILES	HT1080 IDH1KD tx	HT1080-NT tox	IL1B secr inh	DT40 TDP1 CPT	TDP1 cell noCPT
CCOc1ccccc1NS(=O)(=O)c1ccc2c(c1)oc(=O)n2C	/	/	/	-20%	-19%
CC(C)N1CCN(Cc2ccsc2)CC1CCO (configuration not stated)	3%	4%	7	-6%	-4%
NC(=O)c1ccc(N=Cc2ccc([N+](=O)[O-])s2)cc1	2%	?	-108*	5.2µM*	3.3µM*
N#CC1(CCCN2CCCCC2)c2ccccc2CCc2ccccc21	-5%	-16%	-57*	?	?
Cc1ccc2cc(CCNC(=O)c3cccs3)c(=O)[nH]c2c1C	8%	11%	-20	23µM*	?
CC1=C(C(=O)OCc2ccccc2)C(c2cccs2)N2C(=O)CCSC2=N1 (configuration not stated)	-7%	-15%	-56*	0%	-25%
COc1ccc(C(=O)N2CCc3ccccc32)cc1S(=O)(=O)N1CCOCC1	-8%	-4%	-14	-28%	?
COC(=O)C1=CN(c2ccc(Oc3ccccc3)cc2)C(N)=C(C#N)C1c1ccc(-c2ccccc2)cc1 (configuration not stated)	6%	-2%	-11	?	?
O=C(NNS(=O)(=O)c1ccc(F)cc1F)C1Cc2c(ccc3ccccc23)O1 (configuration not stated)	-1%	-1%	39	18µM*	18µM*
O=c1oc(-c2ccc([N+](=O)[O-])cc2)nc2ccc(O)cc12	-3%	0%	-68*	-2%	-16%
CNC(=S)Nc1ccc(Cc2ccncc2)cc1	-8%	-5%	14	-3%	0%
Cc1cccc(-c2noc(-c3ccc(N4CCOCC4)c([N+](=O)[O-])c3)n2)c1	/	/	/	?	18µM*
COc1ccnc2c1c(=O)n(Cc1ccc(F)cc1)c(=O)n2C	-18%	-18%	5	-16%	5%
Cc1ccc(C(=O)c2cn[nH]c2-c2cc(Cl)ccc2O)cc1	?	?	25	?	?
COc1cccc(CNC(=O)c2ccc(NC(=O)CC3SC(N4CCCC4)=NC3=O)cc2)c1 (configuration not stated)	-4%	0%	7	-6%	-2%
CC(C)(C)C1COc2ccccc2N1C(=O)c1cccc(Cl)c1 (configuration not stated)	17%	24%	8	?	23µM*
Cc1ccc(OCCSc2nnc(C)c(=O)n2N)cc1	3%	3%	2	18%	-14%
Clc1ccc(CNc2ncnc3[nH]ncc23)c(Cl)c1	-1%	-3%	-54*	?	16µM*
